In the OligoGym collection:

Target: CD180
Assay: pooled miR-30 sensor sort-seq; sequence = guide strand
Settings: shRNA
Also: reference of the scale not given here.

In order of falling sensor-assay potency score (higher = more potent):
1. TTGGTCTTCGTGATAGTCCCAT  0.105
2. TTGAGTTGCAGACTGCAGCAGT  0.0591
3. TGAAGTAGGTTGGTCTTCGTGA  -0.298
4. TACACTGAGAACTAATTTCTTG  -0.423
5. TAAATTAATGGTGCTCTGCTGG  -0.664
6. TTGTGTTTGGTAGAGTGTCAGG  -0.807
7. TAGCTGAGGACATTCTTTGAAT  -0.948
8. TAGAGATGTAGTGTATAGCATT  -1.05
9. TTTAACATTATTGCCATTGAAG  -1.17
10. TAGTAGAGTTCTGCAGACCATT  -1.3
